Assay results as given in PubChem BioAssay (NCI).
The panel holds about 83,000 compounds, 20% with a hit somewhere; the sample as a whole holds those more often.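 In brief: 96-well plates, 48 h treatment, single concentration, percent growth endpoint.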 A number with no mark means an inactive call. Activity calls are given as the source filed them. How the source made its calls: active means growth percent below 10; inactive means the rest.

What follows are molecules tested on HCC-2998 colon (assay: NCI-60 one-dose screen, 48 h (100 = growth as untreated, 0 = no growth, -100 = all killed)). Details: 10 µM unless noted.
`Cc1cccc2c3c(sc12)C(c1ccc(F)cc1)C(C#N)=C(N)O3` (centres undefined) showed a growth of 21.9%. In the case of `CCc1cccc2c3c(sc12)C(c1ccc(Cl)cc1)C(C#N)=C(N)O3` (centres undefined), the growth is reported as 17.5%. `CCOC(=O)c1sc2ncc(-c3ccc(OC)cc3)n2c1C` gave a growth of 105%. `Cc1c(C(=O)NCCCc2ccccc2)sc2ncc(-c3ccc(Br)cc3)n12` showed a growth of 110%. Work on `O=S(=O)(Nc1ccc(-c2nc(-c3cccc(OCCN4CCOCC4)c3)c(-c3ccnc(Br)c3)[nH]2)cc1)c1ccccc1` yielded a growth of 19.1%. Molecule `COc1ccc(-c2cc(-c3ccc(Cl)cc3)c(C#N)c(=O)n2CCCCCC(=O)Nc2ccccc2N)cc1` has a growth of 82.8%. `CCOC(=O)Nc1ccc(-c2nc(-c3cccc(OC)c3)c(-c3ccnc(Br)c3)[nH]2)cc1` showed a growth of 40.9%. With `CCn1cnc2c1c(=O)[nH]c(=O)n2CC1CCC(CNS(=O)(=O)c2ccc(OC3CCOCC3)c(F)c2)CC1` (centres undefined) the growth was 63.9%. With `Cc1ccc(NC2=C(Cl)C(=O)c3nc(C)ccc3C2=O)cc1` the growth was 4.99% (active). With `CCc1cccc2c3c(sc12)C(c1ccc(F)cc1)C(C#N)=C(N)O3` (centres undefined) the growth was 15.4%. `CCc1cccc2c1S/C(=C/c1ccc(OC)cc1)C2=O` was tested, and the growth was 77.7%. Molecule `CCOC(=O)Nc1ccc(-c2nc(-c3cccc(OCCN4CCOCC4)c3)c(-c3ccnc(Br)c3)[nH]2)cc1` has a growth of 38.5%. With `COc1cccc(-c2nc(-c3ccc(NC(=O)c4ccccc4)cc3)[nH]c2-c2ccnc(Br)c2)c1` the growth was 31.1%. In the case of `O=C(CCN1C(=O)/C(=C/c2ccc(O)cc2)SC1=S)Nc1ccccc1`, the growth is reported as 111%. With `CC1=C(C)C(=O)C(Nc2cccc(C(=O)OC(C)(C)C)c2)=C(Br)C1=O` the growth was 100%. Molecule `Cc1ccc(C(CC(=O)O)c2c(C)[nH][nH]c2=O)cc1` (centres undefined) has a growth of 108%. With `CCCCCCn1c(-c2ccc(C(=O)O/N=C(\N)c3ccc(OC)cc3)cc2)nc(-c2ccccc2)c1-c1ccccc1` the growth was 3.48% (active). `Cc1cccc(NC2=C(Cl)C(=O)c3nc(C)ccc3C2=O)c1` was tested, and the growth was 3.47% (active). `O=C(CCN1C(=O)/C(=C/c2ccc(O)cc2)SC1=S)Nc1ccc(Cl)cc1` gave a growth of 115%. For `COC(=O)Nc1ccc(-c2nc(-c3cccc(OC)c3)c(-c3ccnc(Br)c3)[nH]2)cc1`, the growth was 71.5%. `O=C1/C(=C/c2ccccc2[N+](=O)[O-])Oc2ccc(O)c(O)c21` was tested, and the growth was 57.9%. `Cc1cccc2c3c(sc12)C(c1ccc(Cl)cc1)C(C#N)=C(N)O3` (centres undefined) was tested, and the growth was 18.3%. Molecule `Cc1ccc(-c2cnc3sc(C(=O)NCCc4ccccc4)c(C)n23)cc1` has a growth of 96.9%. Work on `CCCCCCn1c(-c2ccc(C(=O)O/N=C(\N)c3ccc4c(c3)OCO4)cc2)nc(-c2ccccc2)c1-c1ccccc1` yielded a growth of 44%. For `CC(C)OC(=O)Nc1ccc(-c2nc(-c3cccc(OCCN4CCOCC4)c3)c(-c3ccnc(Br)c3)[nH]2)cc1`, the growth was 29.4%. With `CCCCCCn1c(-c2ccc(C(=O)O/N=C(\N)c3ccc4ccccc4c3)cc2)nc(-c2ccccc2)c1-c1ccccc1` the growth was 93.8%. `O=C(Nc1ccc(-c2nc(-c3cccc(OCCN4CCOCC4)c3)c(-c3ccnc(Br)c3)[nH]2)cc1)c1ccccc1` gave a growth of 11.3%. With `CCOC(=O)c1sc2ncc(-c3ccc(C)cc3)n2c1C` the growth was 93.3%. In the case of `CC(C)C(=O)Nc1ccc(-c2nc(-c3cccc(OCCN4CCOCC4)c3)c(-c3ccnc(Br)c3)[nH]2)cc1`, the growth is reported as 66.2%. For `CCOC(=O)C1=C(N)Oc2c(sc3c(C)cccc23)C1c1ccc(Cl)cc1` (centres undefined), the growth was 49.3%. In the case of `CCOC(=O)C1=C(N)Oc2c(sc3c(C)cccc23)C1c1ccc(OC)cc1` (centres undefined), the growth is reported as 74.4%. For `CCC(=O)Nc1ccc(-c2nc(-c3cccc(OC)c3)c(-c3ccnc(Br)c3)[nH]2)cc1`, the growth was 69%. For `Cc1cccc2c1S/C(=C/c1ccc([N+](=O)[O-])cc1)C2=O`, the growth was 122%. With `CCOC(=O)C1=C(N)Oc2c(sc3c(CC)cccc23)C1c1ccc(F)cc1` (centres undefined) the growth was 61.4%.
